# In PubChem BioAssay:
# The source made the active and inactive calls.
# Key:
# [1] = E. coli DRC41 culture turbidity changes, primary screen, E. coli filamentation inducer project, strain DRC41, OD650, 48 h (AID 1152);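 also: E. coli MC1000 strain DRC41 lacking acrAB efflux pump and sulA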; details: E. coli DRC41 (acrAB sulA), higher = more signal, called active from +8 up or from −8 down
# [2] = small-molecule binders of probe aLefty1, primary screen, biochemical, small-molecule microarray, 635/667 nm fluorescence (AID 1153); details: higher = more signal;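 also: score merges spot fluorescence with signal-to-noise ratio from the scanned slide images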
# [3] = PSAC antagonists in infected red cells, primary screen, cell-based, P. falciparum Indochina, OD700, 1 h (AID 1154); details: P. falciparum Indochina infected RBC osmotic lysis, higher = more signal, called active from +8 up or from −8 down
# [4] = PSAC antagonists in infected red cells, primary screen, cell-based, P. falciparum Indochina, OD700, 2 h (AID 1155);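 also: lysis reports solute entry through the parasite surface anion channel PSAC; channel blockers reduce lysis of infected cells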; details: P. falciparum Indochina infected erythrocytes, osmotic lysis OD700; higher = more signal, called active from +8 up or from −8 down
# [5] = osmotic lysis modulators in infected erythrocytes, primary screen, PSAC antagonist project, cell-based, P. falciparum Indochina, OD700, 3 h (AID 1156); details: higher = more signal, called active from +8 up or from −8 down
# [6] = PSAC antagonists in infected red cells, primary screen, cell-based, P. falciparum Indochina, OD700, 18 h (AID 1157); details: P. falciparum Indochina infected erythrocytes, osmotic lysis OD700, 18 h; higher = more signal, called active from +8 up or from −8 down
# [7] = modulators of S6 phosphorylation in cells, primary screen, cell-based, A549, cytoblot, luminescence, serum-stimulated (AID 1158); details: A549 phospho-S6 cytoblot, 5 h, higher = more signal;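 also: serum-stimulated A549 lung adenocarcinoma cells; signal is phosphorylated S6 detected by cytoblot immunostaining with HRP secondary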
# [8] = target: NADPH oxidase 2 (Homo sapiens) (UniProt P04839); assay: NOX2-dependent H2O2 signal modulators, primary screen, NOX inhibitor project, cell-based, HEK293-NOX2, PMA-stimulated, Amplex Red fluorescence (AID 1159); details: 45 min, higher = more signal, called active from +8 up or from −8 down; also: test concentration not given here
# [9] = target: NADPH oxidase 4 (Homo sapiens) (UniProt Q9NPH5); assay: NOX4-dependent H2O2 signal modulators, primary screen, NOX inhibitor project, cell-based, HEK293-NOX4, tetracycline-induced, Amplex Red fluorescence (AID 1160); details: 45 min, higher = more signal, called active from +8 up or from −8 down
# [10] = target: NADPH oxidase 5 (Homo sapiens) (UniProt Q96PH1); assay: NOX5-dependent H2O2 signal modulators, primary screen, NOX inhibitor project, cell-based, HEK293-NOX5, Amplex Red fluorescence (AID 1161); details: HEK293-NOX5, ionomycin, 45 min, higher = more signal
# [11] = A549 cell viability effects, profiling panel, calcein-AM fluorescence, 48 h, basal (AID 1162); details: higher = more signal; also: test concentration not given here
# [12] = adipocyte viability effects, profiling panel, cell-based, 3T3-L1 adipocytes, calcein-AM fluorescence, 48 h, basal (AID 1163); details: 3T3-L1 adipocytes viability, higher = more signal; also: test concentration not given here
# [13] = HepG2 cell viability effects, profiling panel, calcein-AM fluorescence, 48 h, basal (AID 1164); details: higher = more signal; also: test concentration not given here
# [14] = MM1S cell viability effects, profiling panel, calcein-AM fluorescence, 48 h, basal (AID 1165); details: higher = more signal;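 also: viability of MM1S multiple myeloma cells under basal unstimulated conditions; test concentration not given here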
# [15] = basal RPMI8226 viability, no added stimulus, profiling panel, cell-based, calcein-AM fluorescence, 48 h, PK04 Diversity Set (AID 1166); details: RPMI8226 myeloma viability, higher = more signal;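 also: cells grown under basal conditions without added stimulus; test concentration not given here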
# [16] = basal HepG2 mitochondrial membrane potential changes, profiling panel, cell-based, JC-1 fluorescence, 24 h, 100 nL compound (AID 1167); details: higher = more signal; also: test concentration not given here
# [17] = basal 3T3-L1 adipocyte mitochondrial potential changes, profiling panel, cell-based, JC-1 fluorescence, 3T3-L1 adipocytes, 24 h, 100 nL compound (AID 1168); details: JC-1 mitochondrial fluorescence, higher = more signal, called active from +8 up or from −8 down; also: test concentration not given here
# [18] = basal RPMI8226 mitochondrial membrane potential changes, profiling panel, cell-based, JC-1 fluorescence, 24 h, 100 nL compound (AID 1169); details: RPMI8226 myeloma, JC-1 mitochondrial potential fluorescence, higher = more signal; also: test concentration not given here
# [19] = basal MM1S mitochondrial membrane potential changes, profiling panel, cell-based, JC-1 fluorescence, 24 h, 100 nL compound (AID 1170); details: higher = more signal; also: test concentration not given here
# [20] = A549 lung cancer cell viability effects, profiling panel, resazurin fluorescence, 24 h, PK04 Diversity Set (AID 1171); details: higher = more signal, called active from +8 up or from −8 down; also: test concentration not given here
# Sequence of NADPH oxidase 4 (Homo sapiens) (Q9NPH5 whole entry, looked up): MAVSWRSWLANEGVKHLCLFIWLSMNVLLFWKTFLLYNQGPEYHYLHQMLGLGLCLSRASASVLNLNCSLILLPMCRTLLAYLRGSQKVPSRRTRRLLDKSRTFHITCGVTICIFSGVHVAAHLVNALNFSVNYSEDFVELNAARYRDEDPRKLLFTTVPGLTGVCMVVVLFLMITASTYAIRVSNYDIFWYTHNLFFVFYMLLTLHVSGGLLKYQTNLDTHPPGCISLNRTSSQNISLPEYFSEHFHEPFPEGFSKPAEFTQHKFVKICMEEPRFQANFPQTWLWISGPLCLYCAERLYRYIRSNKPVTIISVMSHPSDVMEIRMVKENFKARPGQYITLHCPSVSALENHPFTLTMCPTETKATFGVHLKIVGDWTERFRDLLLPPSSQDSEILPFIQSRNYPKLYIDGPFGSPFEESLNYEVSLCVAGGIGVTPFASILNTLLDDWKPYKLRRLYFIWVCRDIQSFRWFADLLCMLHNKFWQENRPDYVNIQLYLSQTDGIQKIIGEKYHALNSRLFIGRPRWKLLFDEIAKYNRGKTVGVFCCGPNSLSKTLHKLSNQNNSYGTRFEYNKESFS
# Sequence of NADPH oxidase 2 (Homo sapiens) (P04839 whole entry, looked up): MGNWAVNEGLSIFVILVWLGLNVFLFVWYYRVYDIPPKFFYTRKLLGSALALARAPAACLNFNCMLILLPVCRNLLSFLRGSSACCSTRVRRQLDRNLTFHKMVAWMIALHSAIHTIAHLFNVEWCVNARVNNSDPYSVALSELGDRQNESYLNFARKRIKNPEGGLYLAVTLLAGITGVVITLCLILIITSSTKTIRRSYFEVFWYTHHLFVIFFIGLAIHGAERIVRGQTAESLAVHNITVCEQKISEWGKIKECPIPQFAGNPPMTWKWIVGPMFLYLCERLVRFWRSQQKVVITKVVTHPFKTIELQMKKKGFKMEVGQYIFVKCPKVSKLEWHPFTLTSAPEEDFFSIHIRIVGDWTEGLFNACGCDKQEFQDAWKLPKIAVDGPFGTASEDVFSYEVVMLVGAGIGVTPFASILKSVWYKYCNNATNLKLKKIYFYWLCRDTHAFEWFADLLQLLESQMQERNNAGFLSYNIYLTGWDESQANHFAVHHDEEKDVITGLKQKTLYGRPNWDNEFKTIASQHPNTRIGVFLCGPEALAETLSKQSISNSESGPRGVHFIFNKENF
# Sequence of NADPH oxidase 5 (Homo sapiens) (Q96PH1 whole entry, looked up): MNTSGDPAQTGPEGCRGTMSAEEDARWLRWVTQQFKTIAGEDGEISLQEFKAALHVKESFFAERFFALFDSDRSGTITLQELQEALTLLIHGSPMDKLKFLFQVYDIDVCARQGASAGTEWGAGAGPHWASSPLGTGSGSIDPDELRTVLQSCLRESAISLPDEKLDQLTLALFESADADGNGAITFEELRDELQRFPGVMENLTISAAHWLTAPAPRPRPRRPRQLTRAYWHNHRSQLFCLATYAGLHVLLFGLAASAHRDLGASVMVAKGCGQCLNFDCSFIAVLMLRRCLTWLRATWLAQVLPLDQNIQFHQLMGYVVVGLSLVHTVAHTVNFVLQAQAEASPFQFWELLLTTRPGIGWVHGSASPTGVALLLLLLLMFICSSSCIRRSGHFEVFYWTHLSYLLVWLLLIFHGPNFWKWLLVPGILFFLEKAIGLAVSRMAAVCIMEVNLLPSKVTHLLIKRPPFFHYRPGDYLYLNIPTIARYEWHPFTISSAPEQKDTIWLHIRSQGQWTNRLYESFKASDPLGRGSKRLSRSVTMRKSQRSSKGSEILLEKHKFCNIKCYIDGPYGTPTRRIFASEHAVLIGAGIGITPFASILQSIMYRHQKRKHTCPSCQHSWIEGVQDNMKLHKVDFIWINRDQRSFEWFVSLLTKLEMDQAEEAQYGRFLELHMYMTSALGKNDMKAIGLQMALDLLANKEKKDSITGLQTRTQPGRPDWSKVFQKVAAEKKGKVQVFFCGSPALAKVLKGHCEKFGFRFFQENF
SMILES,z-score [1],composite z-score [2],z-score [3],z-score [4],z-score [5],z-score [6],z-score [7],z-score [8],z-score [9],z-score [10],z-score [11],z-score [12],z-score [13],z-score [14],z-score [15],z-score [16],z-score [17],z-score [18],z-score [19],z-score [20]
CN1C(=O)C2C=CC(C(O)C(c3ccccc3)c3ccccc3)N(NC(=O)OC(C)(C)C)C2C1=O (stereo not given),-1.41 (inactive),0.771,1.41 (inactive),0.742 (inactive),-0.343 (inactive),0.804 (inactive),-1.16,-0.343 (inactive),-4.7 (inactive),-1.76,-1.23,-0.4,-0.698,-2.47,-1.61,-1.46,-0.378 (inactive),-0.654,0.455,0.383 (inactive)
O=C1C[C@@H](O)[C@@H](O)[C@@H]2[C@@H]3C(=O)N(Cc4ccc5c(c4)OCO5)C(=O)[C@@H]3CC[C@@H]12,0.306 (inactive),-0.103,4.63 (inactive),0.632 (inactive),0.311 (inactive),0.182 (inactive),-0.352,0.323 (inactive),-0.209 (inactive),-0.246,0.254,0.797,0.0538,0.339,-0.205,-0.32,-0.409 (inactive),-0.893,0.358,-0.14 (inactive)
CCCCC(=C=CC[C@H](O)c1ccccc1OCCO)C[C@H](O)COCc1ccccc1,-0.16 (inactive),-0.0544,12 (active),1.72 (inactive),0.725 (inactive),0.921 (inactive),-0.424,-1.02 (inactive),-1.37 (inactive),-2.05,0.395,0.0907,0.514,-2.92,-1.29,-0.0498,-0.643 (inactive),-0.621,-0.611,0.189 (inactive)
CC(=O)OC[C@H]1O[C@@H](ON=C(C)CCN2CCc3nc(-c4ccccc4)c(-c4ccccc4)cc3C2)[C@H](OC(C)=O)[C@@H](OC(C)=O)[C@@H]1OC(C)=O,-1.59 (inactive),0.0355,1.12 (inactive),0.327 (inactive),0.993 (inactive),0.465 (inactive),-0.225,-1.13 (inactive),0.55 (inactive),-3.13,-0.21,0.565,0.69,-0.0213,-0.162,1.11,-1.19 (inactive),-0.522,0.231,-0.282 (inactive)
COCCCNC(=O)[C@]1(CCC(=O)OC(C)(C)C)N=C(c2ccc(OCCCO)cc2)O[C@@H]1c1ccccc1N=[N+]=[N-],0.734 (inactive),0.483,32.7 (active),29.9 (active),4.05 (inactive),7.68 (inactive),0.0838,-2.44 (inactive),1.59 (inactive),-2.19,-0.771,0.463,-0.0574,-0.744,-0.387,1.75,3.61 (inactive),-0.69,-0.984,0.576 (inactive)
Cc1ccc(F)cc1S(=O)(=O)N[C@@H]1CCN(Cc2ccc(CC(C)C)cc2)C1,-19.2 (active),-0.146,2.71 (inactive),0.63 (inactive),0.233 (inactive),0.916 (inactive),-0.647,-0.0569 (inactive),-1.44 (inactive),-4.02,-0.815,-0.537,-1.8,-3.34,-3.56,-1.08,-0.545 (inactive),-1.14,-2.19,0.0665 (inactive)
CC(=O)O[C@H]1C2=C(C(=O)[C@@H]3O[C@@H]31)[C@H]1C(C)O[C@@H]2[C@@]23C(=O)[C@@H]4O[C@@H]4[C@@H](O)C2=CO[C@H](C)[C@@H]13 (stereo not given in full),-0.0954 (inactive),-0.191,-0.0129 (inactive),-0.215 (inactive),-0.0291 (inactive),-0.12 (inactive),-0.56,0.735 (inactive),0.358 (inactive),-0.388,-0.192,-0.392,-1.54,-3,-2.64,-1.92,-0.78 (inactive),0.151,-1.05,0.4 (inactive)
CCOC(=O)NN=C1C[C@@H](O)[C@@H](O)[C@@H]2[C@@H]3C(=O)N(C4CCCCC4)C(=O)[C@@H]3CC[C@@H]12,-0.0671 (inactive),-0.147,1.61 (inactive),0.0554 (inactive),-1.02 (inactive),-0.039 (inactive),0.492,-0.000129 (inactive),0.328 (inactive),-0.121,-0.117,-0.091,-0.281,0.0416,-0.771,-0.426,-0.61 (inactive),-0.0516,0.134,-0.361 (inactive)
O=C1O[C@@H](c2ccccc2)[C@@H](c2ccccc2)N2[C@@H](c3ccc(O)cc3)[C@]3(C(=O)Nc4ccccc43)[C@@H](C(=O)O)[C@H]12,0.772 (inactive),-0.0536,1.41 (inactive),-0.968 (inactive),1.11 (inactive),-1.77 (inactive),1.87,-0.215 (inactive),-0.652 (inactive),0.0434,-0.517,0.875,-0.308,-1.33,-1.03,-0.517,0.0106 (inactive),-0.934,-0.536,-0.0947 (inactive)
CC(CCC(=O)OC[C@H]1O[C@H](C#Cc2ccccc2)C=C[C@@H]1Oc1ccc(C)cc1)=NOC[C@@H](O)COCc1ccco1,0.654 (inactive),-0.839,17.7 (active),1.77 (inactive),0.811 (inactive),1.18 (inactive),0.63,-0.0388 (inactive),0.811 (inactive),-0.37,0.303,-0.135,-0.45,-2.4,-2.27,-1.54,0.324 (inactive),-0.31,-1.31,-0.0838 (inactive)
CC(CCN1CCc2nc(-c3ccccc3)c(-c3ccccc3)cc2C1)=NOC(C)CN1CCCCc2nc(C)c(C)cc21 (stereo not given),-0.934 (inactive),-0.106,1.08 (inactive),-0.198 (inactive),0.281 (inactive),0.343 (inactive),-0.0953,-0.839 (inactive),0.405 (inactive),0.108,0.646,0.659,0.797,-1.82,-0.19,4.98,-1.28 (inactive),0.303,0.108,0.935 (inactive)
CCOC(=O)CCN1C(=O)[C@H]2[C@H]3[C@H](O)C=CC(=O)[C@@H]3CC[C@H]2C1=O,-0.221 (inactive),0.0479,-0.0882 (inactive),0.501 (inactive),-0.233 (inactive),0.352 (inactive),0.146,1.22 (inactive),0.463 (inactive),-0.244,0.0872,0.0636,0.338,-0.921,0.586,0.0469,0.53 (inactive),0.203,0.176,0.289 (inactive)
CCOC(=O)NN=C1C[C@@H](O)[C@@H](O)[C@@H]2[C@@H]3C(=O)N(C4CCCCC4)C(=O)[C@@H]3CC[C@H]12,-1.02 (inactive),-0.288,3.79 (inactive),0.323 (inactive),0.822 (inactive),0.574 (inactive),-0.0238,2.18 (inactive),-1.17 (inactive),-1.46,-0.392,1.04,0.31,-0.796,-1.06,-0.0619,-1.05 (inactive),-0.527,0.51,-1.23 (inactive)
CCCCCCc1nc(CCCc2cc3c(c(CCCCCC)n2)[Si](C(C)C)(C(C)C)O[C@H]3c2ccccc2)cc2c1[Si](C(C)C)(C(C)C)O[C@H]2c1ccccc1,-1.58 (inactive),-0.244,0.963 (inactive),0.165 (inactive),0.97 (inactive),0.0888 (inactive),-0.415,-4.87 (inactive),0.859 (inactive),-1.07,1.4,-0.352,-0.17,-0.374,-0.966,0.903,0.774 (inactive),-0.308,0.396,1.09 (inactive)
CC(C)[C@@H](OCc1ccccc1)[C@H](C)C=NO[C@H](C)c1cn([C@H](CO)Cc2ccccc2)nn1,-0.489 (inactive),-0.448,-0.146 (inactive),-1.75 (inactive),-0.525 (inactive),-2.28 (inactive),1.99,-2.23 (inactive),-0.147 (inactive),-1.41,-0.22,0.315,0.235,-0.192,0.153,-1.15,0.629 (inactive),0.339,0.115,-1.02 (inactive)
O=C1[C@H]2[C@H]3[C@H](O)[C@H](O)CC(=NO[C@@H]4O[C@H](CO)[C@@H](O)[C@H](O)[C@H]4O)[C@@H]3CC[C@H]2C(=O)N1c1ccc(F)cc1F,0.178 (inactive),-0.0145,-0.219 (inactive),0.363 (inactive),-0.444 (inactive),0.205 (inactive),-0.709,0.455 (inactive),0.199 (inactive),-0.606,-0.234,0.269,-0.87,0.506,-0.165,0.717,0.738 (inactive),-0.079,0.256,-0.126 (inactive)
COC(=O)[C@@]1(Cc2ccccc2)[C@H]2c3cc(C(=O)N4CCCC4)n(Cc4ccccn4)c3C[C@H]2CN1C(=O)c1ccccc1,-1.04 (inactive),1.27,2.24 (inactive),0.278 (inactive),2.27 (inactive),1.03 (inactive),0.741,0.401 (inactive),-1.83 (inactive),-3.72,-0.935,1.91,-0.924,-0.0789,-1.72,1.06,0.339 (inactive),-0.16,0.333,-1.53 (inactive)
